Dicer inh: inhibitors of human Dicer processing of pre-microRNA | AID 1347074 | Q9UPY3 | 47,000 compounds, 6% hits | cat-ELCCA pre-miR-21 Dicer processing, chemiluminescence; hits give high values | z-score at 25 µM; in the data active = z-score above about 3, passing the limit was not always enough;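 also: plate controls were vehicle for no effect and no enzyme for full effect; higher signal means more uncleaved substrate so more Dicer inhibition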
* = called active by the depositor. Only a selection was taken, and hits are over-represented in it overall.

How did CC1CC(=O)N(Cc2ccc(Cl)cc2)C(=O)C1 do in these assays?
Dicer inh: 4.73*

Results for COc1ccc(/C=C/c2nc(-c3ccccn3)no2)cc1OC ?
Dicer inh: 2.37

Results for COc1ccc(OC/C(N)=N/C(=S)Nc2ccc(Cl)cc2)cc1 ?
Dicer inh: -0.45

Results for CSc1sc(C#N)c2c1/C(=N/OC(=O)c1ccccc1Cl)CCC2 ?
Dicer inh: -0.08

How did COC(=O)c1ccccc1N1CC(C(=O)O)CC1=O (configuration not stated) do in these assays?
Dicer inh: 2.34

Results for CCCCCNc1ncnc2c1sc1nc(N3CCOCC3)c3c(c12)CC(C)(C)OC3 ?
Dicer inh: 1.57

Results for CCCc1ccc(NCN2C(=O)c3ccccc3C2=O)cc1 ?
Dicer inh: 2.24

Results for Cn1c(=O)n(CC(=O)O)c(=O)c2c1nc1n2CCN1c1ccccc1 ?
Dicer inh: -0.92

How did O=C(C1=C(O)C(=O)N(Cc2cccnc2)C1c1cccnc1)c1ccco1 (configuration not stated) do in these assays?
Dicer inh: 0.21

Results for COc1cccc(C2Oc3ccccc3C3CC(c4cccs4)=NN32)c1OC (configuration not stated) ?
Dicer inh: 19.9*

How did Oc1ccc(N2Cc3ccccc3C2)cc1 do in these assays?
Dicer inh: -2.22

How did CSc1ccncc1C(=O)Nc1cc(Cl)cc(Cl)c1 do in these assays?
Dicer inh: -1.18

What do the screens show for `O=C(NCC(c1ccccc1)c1c[nH]c2ccccc12)C(F)(F)F` (configuration not stated)?
Dicer inh: -0.74

What do the screens show for `COCCn1c(-c2ccccc2)nc(=S)c2c1CC(C)(C)OC2`?
Dicer inh: -0.39

What do the screens show for `Cc1ccc(C2=NC(C(F)(F)F)(C(F)(F)F)N=C(N(C)C)O2)cc1`?
Dicer inh: 3.72*

Results for O=C(Nc1ccccc1F)C1Sc2nnc(-c3ccccc3)n2NC1c1ccccc1 (configuration not stated) ?
Dicer inh: 2.99

Results for O=C(C1=NNCC1c1ccccc1)c1ccc2ccccc2c1 (configuration not stated) ?
Dicer inh: 4.34*

How did NC1CCN(c2ncc(C(F)(F)F)cc2Cl)CC1 do in these assays?
Dicer inh: -0.43

How did COc1ccccc1C(=O)NNc1ncccc1C(F)(F)F do in these assays?
Dicer inh: 1.98

How did CN(C)S(=O)(=O)N(CC(=O)Nc1ccc2c(c1)OCO2)c1ccccc1 do in these assays?
Dicer inh: -1.14

How did O=[N+]([O-])c1cnc(Sc2nc3cc(Cl)ccc3s2)s1 do in these assays?
Dicer inh: -1.52

Results for NC(/N=C/c1ccccc1O)=N\S(=O)(=O)c1ccc(N=Cc2ccccc2O)cc1 ?
Dicer inh: 27.2

What do the screens show for `Cc1ccc(/C=C2/N=C(c3ccccc3)NC2=O)o1`?
Dicer inh: 0.47

What do the screens show for `CSc1nsc(SC)c1C(=O)NC(=O)Nc1cc(C)on1`?
Dicer inh: -1.01

How did Cc1c2c(n3c(nc4ccccc43)c1C#N)N(Cc1cccnc1)CC2 do in these assays?
Dicer inh: -1.21

Results for Cn1sc(=O)c2ccc(S(=O)(=O)NCCc3ccncc3)cc21 ?
Dicer inh: -0.96

What do the screens show for `O=c1[nH]c2ccc([N+](=O)[O-])cc2nc1/C=C(\O)c1ccccc1`?
Dicer inh: 23.8*

Results for CCOc1cc(C2Nc3ccccc3-c3nc4ccccc4n32)ccc1O (configuration not stated) ?
Dicer inh: 1.45

Results for Cn1c(-c2ccc(F)cc2)cnc1NCc1ccccc1F ?
Dicer inh: 1.58

What do the screens show for `COc1ccc(NC(=O)c2ccc([N+](=O)[O-])o2)cc1Cl`?
Dicer inh: 3.23*

How did CCOC(=O)CC(=O)CSc1nc(C)c(C)c(C)c1C#N do in these assays?
Dicer inh: 0.68

Results for O=C(O)CCCN1C(=O)C(=O)/C(=C(/O)c2ccccc2)C1c1ccc(Br)cc1 (configuration not stated) ?
Dicer inh: 3.91*

How did O=C(Nc1ccc2oc(-c3cccc(F)c3)nc2c1)c1ccc([N+](=O)[O-])o1 do in these assays?
Dicer inh: 0.94

How did OC(CNCc1ccc2c(c1)OCO2)CSc1cccs1 (configuration not stated) do in these assays?
Dicer inh: 0.33

How did Nc1nc2c(c(=O)[nH]1)C(c1c(F)cccc1Cl)CC(=O)N2 (configuration not stated) do in these assays?
Dicer inh: -1.19

How did O=S(=O)(Nc1cccnc1Oc1ccc(Cl)cc1)c1ccc(Cl)cc1 do in these assays?
Dicer inh: -0.24

Results for O=C1CC(c2ccccc2)Sc2nc(-c3cccc4ccccc34)nn21 (configuration not stated) ?
Dicer inh: 0.94

How did CC(C)C(=O)Oc1ccc2c(c1)oc(=O)c1ccccc12 do in these assays?
Dicer inh: -0.79

How did CCC(=O)Nc1sc2c(c1C(=O)Nc1ccccc1Cl)CCC2 do in these assays?
Dicer inh: 4.21*

How did NNC(=O)CNC(=O)c1c(F)cccc1F do in these assays?
Dicer inh: -2

How did CCC(=O)Nc1sc2c(c1C(=O)Nc1ccc(Cl)cc1)CCC2 do in these assays?
Dicer inh: 0.55

Results for CC12CN3CC(C)(CN(C1)C3c1ccc(O)c(O)c1)C2 (configuration not stated) ?
Dicer inh: 3.11*

How did O=[N+]([O-])c1ccc(Oc2ccc(Cl)cc2Cl)cc1C(F)(F)F do in these assays?
Dicer inh: 0.22

What do the screens show for `Cc1nn2c(=O)c(NC(=O)c3ccc(F)cc3)cnc2s1`?
Dicer inh: -2.35

Results for COc1ccccc1C(=O)Oc1ccc2oc(=O)sc2c1 ?
Dicer inh: 2.24

Results for COc1ccc(O)c(C2=NN3C(C2)c2cccc(OC)c2OC3c2cccs2)c1 (configuration not stated) ?
Dicer inh: 3.49*

How did COc1ccccc1Oc1ccc(NC(=O)c2cc3cc(Br)ccc3o2)cn1 do in these assays?
Dicer inh: 2.33

Results for CN1CCN(S(=O)(=O)c2cccc3ccccc23)CC1 ?
Dicer inh: -0.16

How did COC(OC)c1ccnc(SCc2ccc(Cl)cc2Cl)n1 do in these assays?
Dicer inh: -1.03

What do the screens show for `CSc1nc(/N=C/N(C)C)n2nc(C)cc2n1`?
Dicer inh: -1.67

What do the screens show for `Cc1c(NC(=O)OCc2ccccc2)c(=O)n(-c2ccccc2)n1C`?
Dicer inh: -0.02

What do the screens show for `CN(C)/C=C(\C(=O)c1ccccc1Cl)c1nnnn1-c1ccccc1`?
Dicer inh: -0.28

How did NNC(=O)CSc1ncnc2sc3c(c12)CCCC3 do in these assays?
Dicer inh: -0.2

What do the screens show for `CCOC(=O)c1c(C)oc2cc(Br)c(OCC(=O)OC(C)(C)C)cc12`?
Dicer inh: -0.79

What do the screens show for `NNC(=S)Nc1cccc(Cl)c1`?
Dicer inh: 2.86

What do the screens show for `Cc1cc(F)ccc1S(=O)(=O)Nc1ccc2oc(C)c(C(=O)OC(C)C)c2c1`?
Dicer inh: -0.11

What do the screens show for `CCOC(=O)C1=C(O)CCN(C)C1`?
Dicer inh: 13.6*

What do the screens show for `CCOC(=O)c1ccc2c(c1)C1C=CCC1C(c1ccc(Br)cc1)N2` (configuration not stated)?
Dicer inh: 5.61*

Results for COC(=O)C(O)(NC(=O)c1cccc(C(F)(F)F)c1)C(F)(F)F (configuration not stated) ?
Dicer inh: -0.56

Results for CNC(=S)N/N=C/c1ccccc1O ?
Dicer inh: 1.42

How did O=C(O)/C=C/C(=O)Nc1ccc(C2CCCCC2)cc1 do in these assays?
Dicer inh: 1.35

Results for CCC(Nc1nc(-c2ccccc2)nc2ccccc12)C(=O)O (configuration not stated) ?
Dicer inh: -1.07

Results for Cc1ccc(-c2nnc(SCC(=O)O)o2)cc1 ?
Dicer inh: 0.56
